Records with an inconclusive call do not appear. Calls of active or inactive are those of the source. Unless noted, the call rests on the fitted dose curve; in most records, active means well fitted curve in the direction sought with a large enough effect in the repeat runs; inconclusive means weak or mixed curves; inactive means no such curve, though single readings can be large; an effect the other way counts as inactive or inconclusive.

This note sets out measurements from PubChem BioAssay (Tox21).

The nature of assay [1]: qHTS assay to identify small molecule antagonists of the thyroid receptor (TR) signaling pathway - cell viability counter screen (AID 743064). Further: nearly all actives have a fitted effect of over 50% in size. Further: potency means the concentration at half of the fitted maximal effect. A digest of the protocol: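 In rat pituitary GH3.TRE-Luc reporter cells co-exposed to compound and 1 nM T3 for 23.5 h, cytotoxicity was assessed with CellTiter-Fluor in the same wells, read by fluorescence.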
A general note: In qHTS, concentration-response curves come from the screen itself.

In assay [2] the test system is thyroid hormone receptor (rat, GH3 cells). As to the kind of experiment: qHTS assay to identify small molecule agonists of the thyroid receptor (TR) signaling pathway (AID 743066; calls by dose curve).
Assay [3] is described as follows: qHTS assay to identify small molecule antagonists of the estrogen receptor alpha (ER-alpha) signaling pathway - cell viability counter screen (AID 743074; calls by dose curve;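 further: HEK293 cells carrying ER-alpha-UAS-bla reporter stimulated with 17beta-estradiol; nearly all actives have a fitted effect of over 45% in size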).
Assay [4] can be described thus: qHTS assay to identify small molecule antagonists of the estrogen receptor alpha (ER-alpha) signaling pathway using the BG1 cell line - cell viability counter screen (AID 743081).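 Further: compound given together with 17beta-estradiol as the ER stimulus; nearly all actives have a fitted effect of over 45% in size.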 Further: potency means the concentration at half of the fitted maximal effect.
The target of assay [5] is Aromatase (Homo sapiens) (UniProt P11511). Description: qHTS assay to identify aromatase inhibitors (AID 743083). Further: nearly all actives have a fitted effect of over 55% in size. Further: potency means the concentration at half of the fitted maximal effect.
Chain of Aromatase (Homo sapiens) (P11511 whole entry, looked up): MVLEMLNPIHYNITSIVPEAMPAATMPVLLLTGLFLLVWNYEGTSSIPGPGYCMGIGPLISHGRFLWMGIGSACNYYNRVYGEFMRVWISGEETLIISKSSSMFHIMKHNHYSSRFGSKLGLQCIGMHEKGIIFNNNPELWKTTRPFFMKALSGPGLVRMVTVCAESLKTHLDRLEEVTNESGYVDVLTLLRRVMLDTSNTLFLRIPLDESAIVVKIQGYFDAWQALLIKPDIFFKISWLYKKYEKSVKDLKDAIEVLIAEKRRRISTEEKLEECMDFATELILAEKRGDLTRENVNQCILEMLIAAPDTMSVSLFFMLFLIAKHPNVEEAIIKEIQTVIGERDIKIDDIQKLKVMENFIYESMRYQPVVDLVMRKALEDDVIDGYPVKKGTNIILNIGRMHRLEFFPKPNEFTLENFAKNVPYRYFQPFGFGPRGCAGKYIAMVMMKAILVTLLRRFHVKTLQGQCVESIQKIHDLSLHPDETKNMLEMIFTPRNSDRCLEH
The nature of assay [6]: qHTS assay to identify aromatase inhibitors - cell viability counter screen (AID 743084).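 Further: cells stimulated with testosterone during compound exposure; nearly all actives have a fitted effect of over 55% in size.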 Further: potency means the concentration at half of the fitted maximal effect.
Assay [7] in a line: qHTS assay to identify small molecule that activate the aryl hydrocarbon receptor (AhR) signaling pathway - cell viability counter screen (AID 743086). Further: nearly all actives have a fitted effect of over 45% in size. Further: potency means the concentration at half of the fitted maximal effect. A digest of the protocol: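 HepG2-AhR-luc (HG2L7.5c1) cells, 4000/well, were preincubated 5 h at 37C, exposed to compound in qHTS format for 24 hr at 37C, then given CellTiter-Fluor for 30 min; viability was read as fluorescence in the reporter wells.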

Assay [8] deals with Peroxisome proliferator-activated receptor gamma (Homo sapiens) (UniProt P37231). Description: qHTS assay to identify small molecule agonists of the peroxisome proliferator-activated receptor gamma (PPARg) signaling pathway (AID 743094; active means well fitted activation curve with a large enough effect in the signal ratio in the repeat runs, not every such curve was filed as active; the % refers to the signal ratio). In outline:
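Cell-based bla reporter, HEK293H background, PPARg-driven UAS. Pre-incubation 5 h, 37C, 5% CO2. Compound 17 h, 37C. Substrate 1 h RT; fluorescence.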

Assay [9] can be described thus: qHTS assay to identify small molecule antagonists of the thyroid receptor (TR) signaling pathway (AID 743065). Further: nearly all actives have a fitted effect of over 55% in size. Further: potency means the concentration at half of the fitted maximal effect. A digest of the protocol: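 GH3.TRE-Luc rat pituitary cells carrying two TR response elements driving luciferase were plated for 4 h, given compound plus 1 nM T3 (final), and incubated 23.5 h at 37 C. ONE-Glo luminescence measured reporter inhibition; CellTiter-Fluor fluorescence tracked cytotoxicity.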

Assay [10] deals with Estrogen receptor (Homo sapiens) (UniProt P03372). As to the kind of experiment: qHTS assay to identify small molecule antagonists of the estrogen receptor alpha (ER-alpha) signaling pathway (AID 743069; active means well fitted curve in the direction sought with a large enough effect in the signal ratio in the repeat runs, not every such curve was filed as active; the % refers to the signal ratio). In outline: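 A 17beta-estradiol challenge was applied right after compound transfer to ER-alpha-UAS-bla HEK293 cells previously kept in charcoal-stripped serum. Plates stood 18 hr at 37C and 5% CO2; fluorescence was read following 2 hr FRET substrate loading at room temperature.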
Chain of Estrogen receptor (Homo sapiens) (P03372 whole entry, looked up): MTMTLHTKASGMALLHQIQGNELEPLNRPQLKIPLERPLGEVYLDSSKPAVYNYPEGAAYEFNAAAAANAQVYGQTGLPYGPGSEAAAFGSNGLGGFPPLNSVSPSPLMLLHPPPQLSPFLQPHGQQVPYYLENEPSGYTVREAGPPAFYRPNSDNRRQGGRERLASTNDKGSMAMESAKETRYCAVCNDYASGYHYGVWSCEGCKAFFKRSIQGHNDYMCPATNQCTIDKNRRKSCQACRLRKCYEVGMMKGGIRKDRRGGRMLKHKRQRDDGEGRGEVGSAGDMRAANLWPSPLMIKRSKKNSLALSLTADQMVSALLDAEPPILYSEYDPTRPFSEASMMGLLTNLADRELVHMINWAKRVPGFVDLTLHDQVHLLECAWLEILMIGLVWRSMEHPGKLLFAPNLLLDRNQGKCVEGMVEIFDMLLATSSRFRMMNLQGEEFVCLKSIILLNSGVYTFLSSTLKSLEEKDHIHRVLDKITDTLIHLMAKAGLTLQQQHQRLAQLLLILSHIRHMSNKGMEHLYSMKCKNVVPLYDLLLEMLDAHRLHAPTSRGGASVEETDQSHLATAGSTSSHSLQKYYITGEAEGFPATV

Assay [11] shares this target. As to the kind of experiment: qHTS assay to identify small molecule agonists of the estrogen receptor alpha (ER-alpha) signaling pathway (AID 743075; calls by dose curve;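 further: HEK293 GripTite cells with ER-alpha and UAS-driven beta-lactamase reporter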).
Assay [12] has the same target. Description: qHTS assay to identify small molecule agonists of the estrogen receptor alpha (ER-alpha) signaling pathway using the BG1 cell line (AID 743079). Further: nearly all actives have a fitted effect of over 20% in size. Conditions: BG1Luc4E2 cells, ERE-luciferase agonist, 22 h; activation: at 70.3 µM (top of the series).
The nature of assay [13]: qHTS assay to identify small molecule antagonists of the estrogen receptor alpha (ER-alpha) signaling pathway using the BG1 cell line (AID 743080; calls by dose curve;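 further: BG1 cells stimulated with 17beta-estradiol alongside compound; nearly all actives have a fitted effect of over 25% in size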). A digest of the protocol:
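After 5 days in phenol-red-free 10% charcoal-stripped FBS medium, BG1-Luc-4E2 cells were seeded, left 24 h at 37 C, co-treated with compounds and 17beta-estradiol for 21.5 h, then assayed for viability and luciferase.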

For assay [14], the target named is Aryl hydrocarbon receptor (Homo sapiens) (UniProt P35869). Description: qHTS assay to identify small molecule that activate the aryl hydrocarbon receptor (AhR) signaling pathway (AID 743085). Further: nearly all actives have a fitted effect of over 15% in size. Further: potency means the concentration at half of the fitted maximal effect.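 On activation: HG2L7.5c1 human HepG2 liver cells with stably integrated DRE-driven firefly reporter.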 A digest of the protocol: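 AhR agonist activity is inferred from enhanced light output of a DRE-controlled firefly luciferase reporter in HepG2 cells, measured with ONE-Glo following 24 h treatment at 37C.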
Chain of Aryl hydrocarbon receptor (Homo sapiens) (P35869 whole entry, looked up): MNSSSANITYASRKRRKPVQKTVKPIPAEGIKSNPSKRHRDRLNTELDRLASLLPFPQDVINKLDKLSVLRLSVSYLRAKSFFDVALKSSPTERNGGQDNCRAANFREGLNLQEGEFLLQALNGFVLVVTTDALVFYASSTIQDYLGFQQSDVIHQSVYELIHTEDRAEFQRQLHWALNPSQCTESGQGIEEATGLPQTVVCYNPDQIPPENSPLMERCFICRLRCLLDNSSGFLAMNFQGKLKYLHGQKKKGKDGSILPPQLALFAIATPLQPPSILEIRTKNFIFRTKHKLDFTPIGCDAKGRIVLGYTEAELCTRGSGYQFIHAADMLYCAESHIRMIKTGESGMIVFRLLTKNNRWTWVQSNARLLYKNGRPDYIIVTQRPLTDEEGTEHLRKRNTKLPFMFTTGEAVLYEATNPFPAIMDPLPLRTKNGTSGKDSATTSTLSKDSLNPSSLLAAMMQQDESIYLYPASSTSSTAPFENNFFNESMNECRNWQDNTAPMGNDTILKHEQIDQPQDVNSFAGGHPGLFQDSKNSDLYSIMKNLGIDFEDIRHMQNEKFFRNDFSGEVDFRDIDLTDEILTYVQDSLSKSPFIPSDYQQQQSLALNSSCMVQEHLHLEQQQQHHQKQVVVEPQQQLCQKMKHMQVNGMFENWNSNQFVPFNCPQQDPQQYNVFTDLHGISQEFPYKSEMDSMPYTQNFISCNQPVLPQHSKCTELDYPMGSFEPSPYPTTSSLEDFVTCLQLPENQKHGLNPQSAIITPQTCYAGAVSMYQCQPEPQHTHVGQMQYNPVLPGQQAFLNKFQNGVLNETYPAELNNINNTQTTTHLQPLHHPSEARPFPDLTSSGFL

For assay [15], the target named is Peroxisome proliferator-activated receptor gamma (Homo sapiens) (UniProt P37231). Description: qHTS assay to identify small molecule antagonists of the peroxisome proliferator-activated receptor gamma (PPARg) signaling pathway (AID 743191; calls by dose curve; further: nearly all actives have a fitted effect of over 30% in size; further: potency means the concentration at half of the fitted maximal effect). In outline:
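GeneBLAzer PPARg UAS-bla HEK293H cells carrying a UAS-driven beta-lactamase reporter were plated at 3000 cells/well, preincubated 5 h at 37C, then given compound for 17 h at 37C; LiveBLAzer B/G FRET substrate was read after 1 h at room temperature.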

Assay [16] can be described thus: qHTS assay to identify small molecule antagonists of the peroxisome proliferator-activated receptor gamma (PPARg) signaling pathway - cell viability counter screen (AID 743194). Further: nearly all actives have a fitted effect of over 55% in size. Further: potency means the concentration at half of the fitted maximal effect. In outline:
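PPARg-UAS-bla HEK293H cells were plated, rested 5 h at 37 C, then treated with compounds plus rosiglitazone (50 nM final) for 17 h at 37 C; viability was then read by CellTiter-Glo luminescence after 30 min at room temperature.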

Assay [17] in a line: qHTS assay for small molecule activators of the heat shock response signaling pathway - cell viability counter screen (AID 743209). Further: nearly all actives have a fitted effect of over 50% in size. In outline:
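Same-well multiplex: after 2.5 h room-temperature incubation with LiveBLAzer B/G substrate and fluorescence reading, CellTiter-Glo reagent was added to HSE-bla HeLa cells that had received compound for 5 h at 37 C; luminescence read after 30 min.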

Assay [18] in a line: qHTS assay for small molecule activators of the heat shock response signaling pathway (AID 743210; active means well fitted activation curve with a large enough effect in the signal ratio in the repeat runs, with a control signal flat, not every such curve was filed as active; the % refers to the signal ratio). In outline:
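Heat shock element–beta-lactamase HeLa reporter cells; qHTS with compounds for 5 h at 37 C; detection by FRET substrate fluorescence after 2.5 h at RT.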

Assay [19] can be described thus: qHTS assay for small molecule agonists of the antioxidant response element (ARE) signaling pathway - cell viability counter screen (AID 743203; calls by dose curve; further: nearly all actives have a fitted effect of over 55% in size; further: potency means the concentration at half of the fitted maximal effect). In outline:
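Measured in the same wells as the beta-lactamase ARE reporter, this read-out is CellTiter-Glo luminescence from HepG2 ARE-bla cells given compounds for 16 hrs.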

Assay [20] is described as follows: qHTS assay for small molecule agonists of the antioxidant response element (ARE) signaling pathway (AID 743202; active means well fitted activation curve with a large enough effect in the signal ratio in the repeat runs, not every such curve was filed as active; the % refers to the signal ratio). In outline:
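Following a 16 h, 37 C exposure of reporter HepG2 cells (ARE-driven beta-lactamase, 2,000 cells/well) to compounds, FRET substrate was applied for 2 h at room temperature and fluorescence intensity recorded.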

Chain of Peroxisome proliferator-activated receptor gamma (Homo sapiens) (P37231 whole entry, looked up): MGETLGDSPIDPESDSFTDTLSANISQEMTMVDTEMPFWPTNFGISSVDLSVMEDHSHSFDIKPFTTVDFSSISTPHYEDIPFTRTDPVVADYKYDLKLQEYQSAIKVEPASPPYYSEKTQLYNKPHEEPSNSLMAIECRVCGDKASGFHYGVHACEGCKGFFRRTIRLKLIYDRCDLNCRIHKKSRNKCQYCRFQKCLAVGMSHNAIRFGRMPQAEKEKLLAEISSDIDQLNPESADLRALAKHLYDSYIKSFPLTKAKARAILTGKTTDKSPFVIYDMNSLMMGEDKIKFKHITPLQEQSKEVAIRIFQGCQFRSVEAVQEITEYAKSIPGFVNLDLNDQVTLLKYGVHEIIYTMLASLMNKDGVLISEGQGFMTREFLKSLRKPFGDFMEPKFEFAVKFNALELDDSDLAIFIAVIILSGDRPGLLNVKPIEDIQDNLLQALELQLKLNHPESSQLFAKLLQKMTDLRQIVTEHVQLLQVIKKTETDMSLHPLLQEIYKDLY

Turning to `CCCCCC[C@@H](O)C/C=C\CCCCCCCC(=O)O`, the Potency result in assay [1], in [3], in assay [4], in assay [5], in [6] and in [7] was “inactive” in each case. In addition, the Potency entry in [8] is “inactive”. Also, in [2], the call was inactive.
In the case of `CN1CCCC(CC2c3ccccc3Sc3ccccc32)C1` (stereo not given), the Potency was 9.02 µM (active) in assay [1], 7.17 µM (active) in [9], 10.6 µM (active) in assay [15] and 16.8 µM (active) in [16]. The Potency result in assay [10], in [3], in assay [11], in assay [12], in assay [13] and in assay [4] was “inactive” each time. Further, the Potency entry in assay [5], in assay [6], in assay [14], in [17] and in assay [18] was “inactive” throughout.
On to `CCC(C)COC(=O)CC(C)C` (stereo not given), for which the Potency result in [1], in [3], in [11], in assay [12], in assay [13] and in [4] was “inactive” in each case. In addition, the Potency result in assay [5], in [6], in assay [14], in [7], in [15] and in [19] was “inactive” throughout. Moreover, the Potency entry in [17] and in assay [18] was “inactive” in each case. In addition, the compound was classed as inactive in assay [2].
In the case of `OCCN1CCN(CCCN2c3ccccc3Sc3ccc(Cl)cc32)CC1`, the figures for the Potency in [1], in assay [9] and in assay [19] were 3.59 µM (active), 5.07 µM (active) and 29.8 µM (active), respectively. Moreover, the Potency entry in assay [10], in assay [3], in assay [11], in assay [12], in assay [13] and in assay [4] was “inactive” throughout. Also, the Potency result in [5], in assay [8], in assay [17] and in assay [18] was “inactive” each time.
For `CC1=C(Br)C(=O)C(Br)=C/C1=C(/c1ccccc1S(=O)(=O)O)c1cc(Br)c(O)c(Br)c1C`, the Potency in assay [1] was 46.6 µM (active); in [9], 18.6 µM (active); in assay [4], 37 µM (active); in assay [5], 18.6 µM (active); in assay [6], 23.4 µM (active); in [7], 18.6 µM (active). Also, the call in [2] was inactive. Moreover, the Potency result in assay [14], in assay [8], in [16], in [20], in assay [17] and in [18] was “inactive” each time.
`CCC1NC(=O)c2cc(S(N)(=O)=O)c(Cl)cc2N1` (stereo not given): the Potency entry in [1], in assay [9], in [4], in assay [5], in assay [7] and in [8] was “inactive” in each case. Moreover, the Potency entry in assay [15], in [16], in assay [20] and in assay [18] was “inactive” each time. Further, the compound was classed as inactive in assay [2].
In the case of `CC(=O)N/N=C/c1ccc([N+](=O)[O-])o1`, the values for the Potency in assay [1] and in assay [9] were 18.8 µM (active) and 16.8 µM (active), respectively. The Potency entry in [10], in [3], in assay [11], in assay [13], in [4] and in assay [8] was “inactive” throughout. Besides, the Potency entry in [16] and in assay [19] was “inactive” each time.
Regarding `CC(C)C(O)(c1ccc(OC(F)(F)F)cc1)c1cncnc1` (stereo not given), the Potency result in assay [1], in assay [3], in assay [4], in assay [5], in [6] and in assay [14] was “inactive” each time. In addition, the Potency entry in [7], in assay [16], in assay [19] and in assay [17] was “inactive” in each case. For the same compound, the outcome in assay [2] was inactive.
For the compound `C[C@@H]1CN(CCCn2c3ccccc3c3ccccc32)C[C@H](C)N1`, the Potency in assay [1] is 10.6 µM (active); in [9], 8.41 µM (active); in [14], 26.6 µM (active); in assay [16] it was 23.7 µM (active); in assay [19], 26.6 µM (active). For the same compound, the Potency result in [4], in assay [6], in assay [17] and in assay [18] was “inactive” throughout.
